Screening data from PubChem.
Rows were chosen to be rich in hits. Some 12% of all compounds tested hit in one or more screens of this group.
G9a block – G9a (human) methyltransferase inhibition. Q96KQ7. G9a H3K9 monomethylation, AlphaScreen, 2 h. Potency, µM (doses to about 102 µM), for inactives: at the top dose activity, negative = inhibition, hits mostly inhibitors. hit rate 8.8% among 350,000. AID 504332; note: % is set by controls: 0 for no effect and ±100 for the full control effect; nearly all actives have a fitted effect of over 75% in size
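Methyltransferase reactions run at room temperature for 2 h (20 nM enzyme, 500 nM biotin-H3K9 peptide, 20 uM SAM) after a 15 min compound preincubation; product detected by AlphaScreen beads and anti-H3K9me1 antibody.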
TDP1 block – blocks human tyrosyl-DNA phosphodiesterase 1 | Q9NUW8 | recombinant TDP1, AlphaScreen DNA substrate cleavage | Potency, µM (series often up to 130 µM), without a hit: top-dose activity change, negative = inhibition, usual class: inhibitors | hit rate 0.28% among 350,000; note: % is set by controls: 0 for no effect and ±100 for the full control effect; nearly all actives have a fitted effect of over 40% in size
Target sequence (Q9NUW8 whole entry, looked up): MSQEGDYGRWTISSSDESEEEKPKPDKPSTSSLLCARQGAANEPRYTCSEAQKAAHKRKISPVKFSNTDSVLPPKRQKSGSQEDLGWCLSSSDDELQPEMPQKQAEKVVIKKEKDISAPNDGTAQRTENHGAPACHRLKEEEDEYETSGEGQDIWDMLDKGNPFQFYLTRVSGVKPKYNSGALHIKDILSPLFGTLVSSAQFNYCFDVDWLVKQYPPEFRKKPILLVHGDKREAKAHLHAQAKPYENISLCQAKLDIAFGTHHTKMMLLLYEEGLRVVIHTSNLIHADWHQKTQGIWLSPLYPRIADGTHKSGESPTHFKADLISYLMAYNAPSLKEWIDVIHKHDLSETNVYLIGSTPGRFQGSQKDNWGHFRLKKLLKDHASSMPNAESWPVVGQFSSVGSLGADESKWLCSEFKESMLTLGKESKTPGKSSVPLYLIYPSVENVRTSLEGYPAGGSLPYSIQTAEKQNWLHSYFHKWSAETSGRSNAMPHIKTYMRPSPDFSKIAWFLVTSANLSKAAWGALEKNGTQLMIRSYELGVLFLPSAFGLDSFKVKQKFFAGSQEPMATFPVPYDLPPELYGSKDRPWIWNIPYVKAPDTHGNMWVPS
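Recombinant human Tdp1 (E. coli-expressed, 1 nM final) preincubated with compounds 15 min at room temperature, then 5'-biotin/3'-phosphotyrosine-FITC DNA substrate (15 nM final) added for 5 min. AlphaScreen beads (10 ug/ml final) added 10 min; cleavage lowers signal.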
HP1b chromo inh – HP1-beta chromodomain-methylated histone interaction inhibition. P83916. AlphaScreen HP1-beta / biotin-H3K9me3 peptide binding. Potency, µM (highest dose often 114 µM), inactives show at the highest dose activity change, negative = inhibition, hits mostly inhibitors. hit rate 0.56% among 390,000. AID 540317; note: nearly all actives have a fitted effect of over 70% in size
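HP1-beta protein (50 nM final) preincubated 30 min at room temperature with biotinylated H3(1-18)K9me3 peptide (50 nM) in PBS pH 7.4, 0.01% Tween-20, then compound added for 30 min. AlphaScreen streptavidin donor/nickel chelate acceptor beads (10 ug/mL final), 30 min dark, luminescence read.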
JMJD2A Tudor inh – blocks the human JMJD2A Tudor domain | O75164 | AlphaScreen JMJD2A-Tudor / H3K4me3 peptide binding | Potency, µM (highest dose often 114 µM), without a hit: at the top dose activity change, negative = inhibition, usual class: inhibitors | hit rate 4.4% among 390,000; note: % is set by controls: 0 for no effect and ±100 for the full control effect; nearly all actives have a fitted effect of over 50% in size
BAZ2B inh – BAZ2B (human) inhibition. Q9UIF8. AlphaScreen BAZ2B-H3K14Ac peptide displacement. Potency, µM (top dose mostly 114 µM), for inactives: at the top dose activity change, negative = inhibition, usual class: inhibitors. hit rate 4.4% among 360,000; note: % is set by controls: 0 for no effect and ±100 for the full control effect; nearly all actives have a fitted effect of over 60% in size
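Protein-peptide AlphaScreen: BAZ2B 50 nM, b-H3K14Ac 50 nM, 1x PBS pH 7.4 + 0.01% Tween-20. Preincubation 30 min RT; cpd 30 min RT (top 110 uM); beads 20 min RT, light-protected.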
Sfp inh – Sfp phosphopantetheinyl transferase inhibition. Q9F4F7. Biochemical Sfp PPTase activity, qHTS. Potency, µM, for the others: largest response in the series, negative = inhibition, hits mostly inhibitors. hit rate 3.5% among 310,000;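 note: the enzyme is Sfp with the accession as filed and its product quenches rhodamine fluorescence; 0% = enzyme reaction without inhibitor and -100% = no enzyme wells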
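Fluorescence-quenching assay: 15 nM Sfp-PPTase preincubated 15 min at room temperature with compound, then 5 uM rhodamine-CoA and 12.5 uM BHQ-2-labelled YbbR peptide added. Fluorescence (ex 525/em 598 nm) read at start and after 30 min; difference gives rate.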
The depositor's hits bear a star; ? = inconclusive; nt = not tested or not shown; ! = a repeat was not active; [ ] = dose if it differs, or a comment. Calls come from the whole dose curve; as a rule, active = well fitted curve in the direction sought with a large enough effect; inconclusive = small, poorly fitted or top-dose-only effect, or another doubt; inactive = no such curve, though single readings can be large; an effect the other way counts as inactive or inconclusive. Potency is the fitted concentration of half-maximal effect.

SMILES | G9a block | TDP1 block | HP1b chromo inh | JMJD2A Tudor inh | BAZ2B inh | Sfp inh
N#Cc1ccccc1Sc1ccccc1C(=O)NCC(c1ccco1)N1CCCC1 (configuration not stated) | 2.8µM* | 0%[0.505 µM] | ? | ? | 50µM* | nt
CC1(C)[N+]([O-])=C2C(=[N+]([O-])C1(C)C)c1ccccc1/C2=N\O | 50µM* | 2% | 18% | -3% | ? | -23%
CCCCCOC(=O)CSc1nc2c(c(=O)[nH]c(=O)n2C)n1Cc1ccc(Cl)cc1 | 40µM* | -3% | 9% | -15% | 3% | ?
CC1=NNC(=O)c2ccccc2O1 | -137%[59 µM] | -8% | 27% | 5µM* | 50µM* | ?
COc1nccnc1NS(=O)(=O)c1ccc(NC(=S)NC(=O)c2ccccc2)cc1 | 40µM* | -6% | -16% | ? | ? | -4%
Cc1nc2[nH]onc2c2nccc(=O)c12 | 14µM* | 3% | 29% | -6% | -1% | 0%
CCN(Cc1ccccc1)S(=O)(=O)c1ccc(C(=O)N(CCCN(C)C)c2nc3cc4c(cc3s2)OCCO4)cc1 | 40µM* | nt | ? | 45µM* | 35µM* | nt
CCc1nnc(NC(=O)CC23CC4CC(CC(Br)(C4)C2)C3)s1 | 21% | 0% | 3% | -19% | -9% | 12%
C/C(=N\N1CCN(c2ccccc2)CC1)c1ccco1 | 56µM* | 1% | 1% | -15% | ? | -10%
CCn1c(NCc2ccccn2)nc2ccccc21 | 8.9µM* | -9%[56.1 µM] | 30% | -6% | 56µM* | ?
CC1CCN(C(c2ccc(N(C)C)cc2)c2nnnn2C(C)(C)C)CC1 (configuration not stated) | ? | 7% | ? | 56µM* | 50µM* | 20µM*
CCCn1c(N)c(N(CCOC)C(=O)c2ccc(N(C)S(=O)(=O)c3ccc(C)cc3)cc2)c(=O)[nH]c1=O | 1µM* | nt | 5% | -9% | ? | nt
O=C(c1cccc(F)c1)N1CCC(N2CCOCC2)CC1 | ? | -12% | ? | 7.9µM* | 50µM* | 56µM*
COc1cc(/C=C(\CCC(=O)O)c2nc3ccccc3s2)ccc1OCC(=O)Nc1c(Cl)cccc1Cl | nt | 28µM* | 25% | ? | nt | nt
CCOc1ccc(NCC(=O)c2ccc(C)cc2)cc1 | -9%[59 µM] | 3% | -15% | ? | 35µM* | 15%
COc1ccc(-c2ccc3c(c2)S(=O)(=O)c2cccc(C(=O)NC4CC4)c2C3=O)cc1OC | -37%[0.501 µM] | -10% | 47% | -12% | ? | nt
Clc1cccc(OCCCCCN2CCOCC2)c1 | nt | 0% | 12% | -13% | 4% | -6%
COc1cccc2c1Oc1ncccc1N(c1ccc(C(=O)NCc3ccccc3C)s1)C2 | 8%[59 µM] | 3% | 17% | -13% | 3% | nt
CCn1c(CNC(=O)c2cccc(C)c2)nnc1SCC(=O)Nc1cccc(OC)c1 | 11%[12.7 µM] | -7% | 4% | -16% | 9% | 20%
COCCn1c(SCC(=O)c2c(N)n(C3CC3)c(=O)[nH]c2=O)nc2ccccc21 | 1%[2.33 µM] | 0%[56.1 µM] | 31% | -14% | 11% | nt
C/C(=N\Nc1ccc(C)c(Cl)c1)c1cccnc1 | 11µM* | nt | 45% | -17% | -38% | -5%
CN(CC(=O)Nc1ccccc1F)S(=O)(=O)c1ccc2c(c1)n(C)c(=O)c(=O)n2C | nt | 2% | 16%[57 µM] | -10% | -14% | 16%
CCOC(=O)C(=O)c1csc(NC(=O)CCSc2ccc(C)cc2)n1 | 71µM* | 1% | 24% | -16% | nt | -1%
O=C(NCCS(=O)(=O)N1CCN(c2ccccc2)CC1)C(c1ccccc1)c1ccccc1 | -6%[59 µM] | -3% | 26%[57 µM] | -9% | 5% | nt
COc1ccc(S(=O)(=O)N2CCCCC2)cc1NC(=O)Cc1cccs1 | 3%[59 µM] | 0% | 35% | -3% | 8% | nt
SMILES | G9a block | TDP1 block | HP1b chromo inh | JMJD2A Tudor inh | BAZ2B inh | Sfp inh
CCOc1cc(CNc2ccccc2)cc(Br)c1OCc1ccc(F)cc1 | 74%[59 µM] | 6% | 62% | 12% | 0% | ?
Cc1cc(Br)c(NC(=O)CSc2n[nH]c(N)n2)c(Br)c1 | nt | 0% | 34% | -10% | nt | nt
O=C(c1cccc(F)c1)N1CCC2(CC1)CCN(c1ccccn1)CC2 | 3%[12.7 µM] | nt | nt | nt | nt | 12%
CCCN1CNc2c(c(=O)[nH]c(=S)n2CCc2ccc(C)cc2C)C1 | nt | -1% | 33% | -14% | nt | nt
O=C(CCCN1C(=O)c2ccccc2C1=O)Nc1nncs1 | 1% | 0% | 21% | -3% | -5% | 27%
c1ccc2c(c1)CC(CN1CCNCC1)O2 (configuration not stated) | ? | nt | 19% | -23% | -2% | -14%
CC(C(=O)Nc1ccc(F)cc1Cl)N1CCN(S(=O)(=O)c2cccs2)CC1 (configuration not stated) | 7%[59 µM] | 1% | 38% | -2% | 2% | nt
COC(=O)c1nc(Nc2cc(F)cc(F)c2)nc(NC2CCCC2)n1 | nt | 0% | nt | -14% | nt | nt
COc1ccc(C(=O)OCC(=O)NCCN2C(=O)CSC2=O)cc1[N+](=O)[O-] | nt | -1% | 11%[57 µM] | -6% | nt | nt
COc1cc(C(=O)OCC(=O)c2cc(C)n(C)c2C)cc(OC)c1OC | 5%[59 µM] | 2% | ? | 32µM* | 0% | -19%
Cc1ccc(CNC(=S)Nc2cc(C)ccc2OC(F)F)cc1 | 8% | 3% | 41% | -8% | -12% | 11%
c1ccc(CCC2CCCCN2Cc2nc(-c3ccc4c(c3)OCO4)no2)nc1 (configuration not stated) | -76% | nt | 37% | -19% | -23% | -8%
Cc1ccc(C2/C(=C(/O)c3ccc(Br)cc3)C(=O)C(=O)N2Cc2ccco2)o1 (configuration not stated) | 15%[59 µM] | 2% | 9% | ? | 1% | 3.5µM*
COC(=O)c1ccc(COC(=O)CNC(=O)C2CCCCC2)cc1 | nt | 1% | 15%[57 µM] | -3% | nt | nt
Cc1ccc(-c2nnn(CC(=O)N(CC(=O)NCc3ccccc3)c3cccc(C)c3C)n2)o1 | 3.5µM* | 8% | 2% | -31% | ? | 25µM*
Cc1ccc(C(=O)/C=C/c2ccc3c(c2)OCCO3)c(O)c1 | 40µM* | 7% | ? | 32µM* | ? | -27%
O=C(/C=C/c1cc2ccccc2o1)c1ccccc1O | nt | 8% | ? | 20µM* | 8.9µM* | 1%
Cc1cc(C)n(CC(O)Cn2c3ccccc3c3ccccc32)n1 (configuration not stated) | 15%[12.7 µM] | -6% | 26% | -13% | -16% | 50µM*
C(=N\Nc1nc2ccccc2[nH]1)/c1c[nH]c2ccccc12 | 4%[59 µM] | 8% | ? | 45µM* | 45µM* | ?
Cc1ccc(S(=O)(=O)N2CCOCC2)cc1NC(=O)CSc1nnc(COc2ccccc2F)n1N | nt | nt | 17% | -19% | nt | nt
Cn1c(=O)c2c(=O)cc(N)[nH]c2n(C)c1=O | -10% | 0% | 19% | -12% | -32% | -4%
Cc1c(N)cccc1[N+](=O)[O-] | -3%[0.501 µM] | 1% | 3% | -3% | -7% | nt
